In ChEMBL document CHEMBL4808148, “HDAC6 screening dataset using tau-based substrate in an enzymatic assay yields selective inhibitors and activators” (2021):
The whole screen tested about 5,600 compounds, of which about 390 (7%) showed an effect of 50% or more. Many of the other results were omitted from the sample, so strong results are more common in it than they were.

Key:
[1] = biological target: T1, Protein deacetylase HDAC6 (Homo sapiens) (UniProt Q9UBN7); conditions: at 10 µM
T1 sequence (whole entry): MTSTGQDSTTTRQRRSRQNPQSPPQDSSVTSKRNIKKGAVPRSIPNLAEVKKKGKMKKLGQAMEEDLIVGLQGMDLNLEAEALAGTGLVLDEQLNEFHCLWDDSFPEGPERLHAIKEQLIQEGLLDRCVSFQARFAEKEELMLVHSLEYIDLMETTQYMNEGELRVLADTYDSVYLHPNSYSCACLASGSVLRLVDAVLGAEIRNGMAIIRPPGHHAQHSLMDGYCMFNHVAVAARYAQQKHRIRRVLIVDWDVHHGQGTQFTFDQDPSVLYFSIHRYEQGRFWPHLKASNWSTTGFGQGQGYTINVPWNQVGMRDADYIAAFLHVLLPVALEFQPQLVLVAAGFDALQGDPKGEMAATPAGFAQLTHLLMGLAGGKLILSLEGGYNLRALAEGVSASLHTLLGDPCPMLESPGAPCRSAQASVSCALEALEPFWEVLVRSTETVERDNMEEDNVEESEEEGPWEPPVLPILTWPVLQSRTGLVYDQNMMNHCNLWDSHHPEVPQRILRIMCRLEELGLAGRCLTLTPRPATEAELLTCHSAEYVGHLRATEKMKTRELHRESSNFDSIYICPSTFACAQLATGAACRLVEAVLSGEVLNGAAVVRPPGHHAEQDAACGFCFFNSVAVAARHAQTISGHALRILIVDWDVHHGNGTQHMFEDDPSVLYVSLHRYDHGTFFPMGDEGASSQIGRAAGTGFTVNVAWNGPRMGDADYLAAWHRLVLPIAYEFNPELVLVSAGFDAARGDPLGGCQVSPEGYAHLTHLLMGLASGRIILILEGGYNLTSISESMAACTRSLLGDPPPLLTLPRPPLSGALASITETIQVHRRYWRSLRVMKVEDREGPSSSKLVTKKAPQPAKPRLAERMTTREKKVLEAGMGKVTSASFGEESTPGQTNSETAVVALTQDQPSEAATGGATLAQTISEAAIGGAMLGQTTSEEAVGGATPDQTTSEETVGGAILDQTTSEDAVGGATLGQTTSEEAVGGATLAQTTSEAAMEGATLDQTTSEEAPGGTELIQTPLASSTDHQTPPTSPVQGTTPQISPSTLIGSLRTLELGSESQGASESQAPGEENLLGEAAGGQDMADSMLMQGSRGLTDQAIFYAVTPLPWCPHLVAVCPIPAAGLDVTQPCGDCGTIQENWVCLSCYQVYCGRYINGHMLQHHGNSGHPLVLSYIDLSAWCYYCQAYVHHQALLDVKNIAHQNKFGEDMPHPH

[2] = biological target: Protein deacetylase HDAC6 (Homo sapiens) (UniProt Q9UBN7); conditions: at 10 µM; remark: listed apart in the source

Compound CCc1oc2ccccc2c1C(=O)c1ccc(OCC(=O)O)cc1 has an inhibition [1] of -6.7%.

CC(CN(C)C)CN1c2ccccc2Sc2ccc(C#N)cc21 (configuration not stated) gave an inhibition [1] of 7.25%.

O=C(O)C1CSCN1 (configuration not stated) was tested, and the inhibition [1] was 8.04%.

With NCC1CC(=O)N(Cc2ccccc2)C1 (configuration not stated) the inhibition [1] was 0.62%.

In the case of MONOCTANOIN, CHEMBL6066833, the inhibition [2] is reported as -5.59%.

In the case of COc1ccc2nc3ccc(Cl)cc3c(SCCCN)c2c1, the inhibition [1] is reported as 31.8%.

Work on O=[N+]([O-])c1ccc(Cl)c([N+](=O)[O-])c1 yielded an inhibition [1] of 15.2%.

With COC(=O)c1cc2c(C(F)(F)F)cc(-c3ccccc3)cc2n1O the inhibition [1] was 16.7%.

CCCCCCCCCCCCCCCCCC[S+](CCC)c1ccccc1C(=O)OCC (configuration not stated) gave an inhibition [1] of 21%.

Cc1c(CN(C)C(=O)/C=C/c2cnc3c(c2)CCC(=O)N3)oc2ccccc12 gave an inhibition [1] of 77.1%.

Work on CCOC(=O)Nc1ccc2c(c1)N(C(=O)CCN(CC)CC)c1ccccc1S2 yielded an inhibition [1] of 14.5%.

For CCCCCCCCCCCCCCCCCC(=O)OC[C@@H](O)[C@H]1OC[C@H](O)[C@H]1O, the inhibition [1] was 1.06%.

In the case of CCC[C@@H]1CC(=O)N([C@@H](CC)C(N)=O)C1, the inhibition [1] is reported as 29.1%.

For O=C(O)c1ccccc1C(=O)Nc1ccc(-c2ccccc2)cc1, the inhibition [1] was 68%.

With Cc1ccc(NC(=O)CCCCCC(=O)Nc2ccccc2N)cc1 the inhibition [1] was -2.93%.

With CC[N+](C)(CC)CCC[n+]1c(-c2ccccc2)c2cc(N)ccc2c2ccc(N)cc21 the inhibition [1] was 60.2%.

With O=C1NC(=S)NC(=O)C1C(=O)Nc1ccccc1 the inhibition [1] was 96.3%.

O=C(O)Cc1ccc2c(c1)C(=O)c1ccccc1CO2 showed an inhibition [1] of 75%.

For Cc1nc2ccc(-n3ncc(C(=O)c4cc5ccccc5[nH]4)c3N)cc2[nH]1, the inhibition [1] was 100%.

With CCOC(=O)c1c(/C(C#N)=C\N)c2ccc(Cl)c(Cl)c2n1C the inhibition [1] was 0.46%.

Compound CS(=O)(=O)CS(=O)(=O)OCCCl has an inhibition [1] of 9.47%.

In the case of NC(=O)c1cccc(-c2cccc(OC(=O)NC3CCCCC3)c2)c1, the inhibition [1] is reported as 95.1%.

N#[N+]/C=C(\[O-])CC[C@H](N)C(=O)O gave an inhibition [1] of 28.2%.

Work on O=C([O-])[C@H]1O[C@H](O)[C@H](O)[C@@H](O)[C@@H]1O.[Na+] yielded an inhibition [1] of 1.38%.

In the case of Cc1c(C(=O)Nc2ccc(N3CCC(N4CCOCC4)CC3)c(C#N)c2)cnn1-c1ccc(Cl)cc1, the inhibition [1] is reported as 9.57%.

NC(=O)c1[nH]cnc1O was tested, and the inhibition [1] was 3.67%.

In the case of CC(C)(C)Nc1nc(Nc2ccc(C(N)=O)cc2)cc(N)c1C#N, the inhibition [1] is reported as 26.8%.

Compound Fc1ccc(C(c2ccccc2)(c2ccccc2F)n2ccnc2)cc1 (configuration not stated) has an inhibition [1] of -9.89%.

With Cc1cc(C)cc(NC(=O)Cc2ccc(OC(C)(C)C(=O)O)cc2)c1 the inhibition [1] was -3.44%.

Work on COc1cccc2c1C(=O)c1c(O)c3c(c(O)c1C2=O)C[C@@](O)(/C(CO)=N/NC(=O)CCCCCN1C(=O)C=CC1=O)C[C@@H]3O[C@H]1C[C@H](N)[C@H](O)[C@H](C)O1 yielded an inhibition [1] of 26.7%.

Compound C[C@@H]1CN(CCCn2c3ccccc3c3ccccc32)C[C@H](C)N1 has an inhibition [1] of 1.8%.

Work on O=C(Nc1cc(-c2ccccc2)nn1-c1ccccc1)c1ccc([N+](=O)[O-])cc1 yielded an inhibition [1] of 23%.

Compound CC(C)C[C@H](NC(=O)[C@H](CCCCN)NC(=O)[C@H](CCCNC(=N)N)NC(=O)[C@H](C)NC(=O)[C@H](CO)NC(=O)[C@H](CCCCN)NC(=O)[C@H](CCCNC(=N)N)NC(=O)[C@H](C)NC(=O)CNC(=O)[C@@H](NC(=O)[C@H](Cc1ccccc1)NC(=O)CNC(=O)CNC(=O)[C@@H](N)Cc1ccccc1)[C@@H](C)O)C(=O)N[C@@H](C)C(=O)N[C@@H](CC(N)=O)C(=O)N[C@@H](CCC(N)=O)C(=O)O has an inhibition [1] of 3.21%.

Compound CCNC1=Nc2ccc(Cl)cc2C(C)(c2ccccc2)O1 (configuration not stated) has an inhibition [1] of 3.39%.

For Cn1cccc1/C=C1\C(=O)NC(=O)c2ccccc21, the inhibition [1] was 61.5%.

Work on CC(=O)Nc1ccc(C(=O)NC(C)(C)C)cc1 yielded an inhibition [1] of 9.15%.

Compound O=C(CNC(=O)c1ccc(Cl)cc1)NO has an inhibition [1] of 42.6%.

For NYSTATIN, CHEMBL5465559, the inhibition [2] was 30.5%.

For FCc1ccc(OCCOc2ccc(Cl)cc2Cl)c(Cl)n1, the inhibition [1] was 61.7%.

Work on CN1CCN(Cc2ccc(Nc3ncc(Cl)c(Nc4ccccc4S(=O)(=O)N(C)C)n3)cc2)CC1 yielded an inhibition [1] of 5.09%.

Compound CN[C@@H]1Cc2cccc3[nH]c(=O)n(c23)C1 has an inhibition [1] of 4.82%.

For Cc1nc(N(C)C(=O)Cc2ccc(-c3ccccn3)cc2)sc1S(N)(=O)=O, the inhibition [1] was 23.9%.

Compound C[C@@H]1COC(Nc2ccc3ncnc(Nc4ccc(OCc5nccs5)c(Cl)c4)c3c2)=N1 has an inhibition [1] of 62.5%.

CN1C(=O)N(c2ccc(C#N)c(C(F)(F)F)c2)C(=O)[C@]1(CO)c1ccccc1 gave an inhibition [1] of 40.5%.

Compound Cn1cc(C(=O)c2cccc3ccccc23)cc1C(=O)O has an inhibition [1] of 25%.

Compound CSc1nc(N)cc(Oc2ccc(-c3nnc(Nc4cccc(C(F)(F)F)c4)[nH]3)cc2)n1 has an inhibition [1] of 10.4%.

O=C1N[C@@H]2[C@@H](O)[C@@H](O)[C@H](O)[C@@H](CO)N2C1=O was tested, and the inhibition [1] was -6.81%.
